The values below come from ChEMBL document CHEMBL4513216, “Probing the Open Global Health Chemical Diversity Library for Multistage-Active Starting Points for Next-Generation Antimalarials” (ACS Infect Dis, 2020).

The campaign covered roughly 68,000 compounds. About 2,700 (4%) showed an effect of 50% or more. Shown is part of a subset that was picked to be rich in strong results.

The subject of this assay is Plasmodium berghei. Nature of the assay: Screen against P. berghei liver stage (PbLuc), transformed with Luciferase, at 2uM. The conditions noted are these: tested at 2 uM. In kind it is functional, HepG2.
Consider `Cc1ncsc1CCN(C)C(=O)CN1CC2(CCCC2)CC1=O`, for which the INHIBITION is 52.3%. On to `CSc1ccc(C(CC(=O)O)NC(=O)c2cc(C)on2)cc1` (configuration not stated), for which the INHIBITION is listed as -70.44%. For the molecule `Cc1cc(C(=O)N2CCN(c3ccncc3Cl)CC2)n(C)n1`, the INHIBITION came to 64.35%.

On to `Cc1ccc(CNCc2nnc3n2CCCC3C(F)(F)F)s1` (configuration not stated), for which the INHIBITION was -73.29%. For the molecule `O=C(C1CCCO1)N1CCC2(CC1)COCCN(Cc1ccncc1)C2` (configuration not stated), the INHIBITION is -66.98%.

For `C/C(NC(=O)c1cccs1)=C1\C(=O)C[C@@H]2[C@H]1C2(C)C`, the INHIBITION is given as 21.57%. With `Cc1cc(C)n(C2CN(CC(O)c3cc(F)ccc3F)C2)n1` (configuration not stated) the figure was 53.98%; with `Cc1nc(C)n(CC2CN(CCOc3cccc(C#N)c3)CCO2)n1` (configuration not stated), -5.15%.

For `OC1CCN(c2ccnc(NCCc3ccccc3Cl)n2)C1` (configuration not stated), the INHIBITION is given as 0.72%. In the case of `COc1cc(N2CCC3(CC2)CC(N2CCOCC2)C3)ncn1` it was 52.36%; in that of `Cc1ccc(S(=O)(=O)NC(C)C#N)cc1Br` (configuration not stated), -29.94%; in that of `CCOCC(=O)N1C[C@@H]2COC[C@H](c3nc(C)no3)[C@@H]2C1`, 64.16%.

Take `O=C1CC2(CCN(c3nncs3)C2)CN1c1cccc(F)c1` (configuration not stated): the INHIBITION is reported as 21.75%. In the case of `Cc1nc2ccccc2nc1CN1CCCC1Cn1cncn1` (configuration not stated) it was 53.72%.

Turning to `Cc1nn2cccnc2c1C(=O)N1CCCC(n2cccn2)C1` (configuration not stated), the INHIBITION worked out at -21.72%. With `Cc1noc(C2CCN(C(C)c3nc(C(C)(C)C)no3)CC2)n1` (configuration not stated) the figure was 11.42%; with `NS(=O)(=O)c1ccc(NCc2ccco2)c2ncccc12`, 7.3%. With `COc1cccc(CC(=O)N2CCC3(CC2)OCCCC3O)c1OC` (configuration not stated) the figure was 3.4%; with `O=C(c1cccc(NCCO)c1)N1CCOCC1`, 10.74%; with `CO[C@@H]1CC[C@@H](NC(=O)c2ccc(OCCN3CCCC3)cc2)[C@H]1O`, -1.51%.

For the molecule `Cn1cccc1C(=O)NC[C@H]1C[C@@H]2CN(C(=O)c3ccco3)C[C@@H]2O1`, the INHIBITION is reported as 6.8%. With `c1ccc(CN2Cc3[nH]nc(COc4cccnc4)c3C2)nc1` the figure was 18.6%. For the molecule `O=C(COc1cccc2c1CCC2=O)NCCc1cccs1`, the INHIBITION was -27.22%. With `CCNC(=O)NC(=O)CN1CCOC(c2ccc(Br)cc2)C1` (configuration not stated) the figure was 59.94%; with `Cc1cnc(CNC(=O)[C@@]23CCO[C@@H]2CCN(c2ncccn2)C3)cn1`, 4.08%. In the case of `CCC(CC)c1cc(CNC(=O)N2CCOCC2CC)on1` (configuration not stated) it was -8.83%; in that of `COCc1nnc(-c2cccc(C(=O)N(C)CC(C)(C)C)c2)o1`, 62.51%; in that of `CN(C)C(=O)COCc1cncc2c1CCN(Cc1cnn(C)c1)C2`, 14.91%. With `Cc1cc(C2CCCN2Cc2cccc(C(=O)Nc3nccs3)c2)no1` (configuration not stated) the figure was 2.7%; with `CC(NC(=O)COc1nc(C(C)(C)C)no1)c1ccco1` (configuration not stated), 1.22%; with `Cc1ccc(CN2CCC3(CCC3NS(=O)(=O)c3ccccc3)CC2)o1` (configuration not stated), 11.18%. With `COc1ccc(-c2cc3nc([C@H](C)NC(=O)C4CC4)nn3cn2)cc1`, the INHIBITION is 20.72%. With `CN(Cc1n[nH]c2c1CCCC2)c1cc(N2CCOCC2)nc(N)n1` the figure was -32.88%. On to `CC(C)c1ccc(CN2C(=O)C3(CCNCC3)Nc3ccccc32)cc1`, for which the INHIBITION is on record as 6.72%. With `CCc1ncc2c(n1)CN(CC(=O)Nc1cccnc1)CC2` the figure was -28.98%. On to `CC(c1ccccn1)N(C)Cc1ccc(-n2ccnc2)cc1` (configuration not stated), for which the INHIBITION is on record as 2.67%. With `Cc1cccc(CN2CCC(n3cc(CCO)nn3)CC2)c1C`, the INHIBITION is 55.36%. In the case of `O=C(Nc1ccccc1)N1C[C@@H]2C[C@H](C(=O)N3CCOCC3)[C@H](C1)O2` it was 24.15%. Consider `Cc1csc(C2CCCN(C(=O)Cn3ccccc3=O)C2)n1` (configuration not stated), for which the INHIBITION is 42.29%. Regarding `CCc1ccc(CNc2ccccc2CN2CCC(O)CC2)o1`, the INHIBITION stood at -10.29%.

Turning to `CN1CCc2ccc(NCc3cscn3)cc2C1=O`, the INHIBITION stood at 36.28%.

Consider `CC(=O)N1CCC2(CC1)CCN(S(=O)(=O)c1ccccc1)C2`, for which the INHIBITION is reported as 27.65%. On to `Nc1ccc(C(=O)N2CCC(Oc3cccc(C(F)(F)F)c3)CC2)cn1`, for which the INHIBITION was found to be 17.2%. As to `c1cc(C2CCCN2CC2CC2)n[nH]1` (configuration not stated), the INHIBITION came to 13.02%. On to `O=C(c1cnc(COc2ccccc2)nc1O)N1CCC(F)(F)CC1`, for which the INHIBITION amounted to 10.91%. In the case of `CCCS(=O)(=O)N1CCc2nc(N3CCOCC3)nc(N(C)C)c2C1` it was 40.64%. Turning to `O=C(NCc1ccccn1)[C@@H]1CC[C@@H]2[C@@H](CCN2c2ncc(F)cn2)O1`, the INHIBITION is on record as 21.77%. With `O=C(NC1CC1)c1cc(NC(=O)N2CCOCC2)ccc1Cl` the figure was 64.9%; with `Cc1cncc(C(=O)N2CCC3(CCCN(c4nncs4)C3)C2)c1` (configuration not stated), -39.92%; with `CC(=O)N1CCC(C(=O)NCc2ncc(-c3ccccc3)o2)CC1`, 45.67%. In the case of `CCc1cnc(CN(C(C)=O)C2CCN(CC3(O)CCCCC3)C2)o1` (configuration not stated) it was 43.79%; in that of `O=C(NCCn1ccnc1)N1CCN(Cc2ccsc2)CC1`, -1.3%.
